High-throughput results as filed in PubChem.
IDE exosite FP = insulin-degrading enzyme (human) exo-site inhibition; P14735; purified IDE, FL-6b probe fluorescence polarization; active compounds read low; z-score at 20 µM; 6.3% of 17,000 active; AID 1259349;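 active = z-score of -3 or lower, meaning strong loss of probe binding signal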;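 also: His-tagged human IDE residues 42-1019 made in E. coli with 30 nM FL-6b probe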
Target sequence (P14735 42-1019 limits assumed): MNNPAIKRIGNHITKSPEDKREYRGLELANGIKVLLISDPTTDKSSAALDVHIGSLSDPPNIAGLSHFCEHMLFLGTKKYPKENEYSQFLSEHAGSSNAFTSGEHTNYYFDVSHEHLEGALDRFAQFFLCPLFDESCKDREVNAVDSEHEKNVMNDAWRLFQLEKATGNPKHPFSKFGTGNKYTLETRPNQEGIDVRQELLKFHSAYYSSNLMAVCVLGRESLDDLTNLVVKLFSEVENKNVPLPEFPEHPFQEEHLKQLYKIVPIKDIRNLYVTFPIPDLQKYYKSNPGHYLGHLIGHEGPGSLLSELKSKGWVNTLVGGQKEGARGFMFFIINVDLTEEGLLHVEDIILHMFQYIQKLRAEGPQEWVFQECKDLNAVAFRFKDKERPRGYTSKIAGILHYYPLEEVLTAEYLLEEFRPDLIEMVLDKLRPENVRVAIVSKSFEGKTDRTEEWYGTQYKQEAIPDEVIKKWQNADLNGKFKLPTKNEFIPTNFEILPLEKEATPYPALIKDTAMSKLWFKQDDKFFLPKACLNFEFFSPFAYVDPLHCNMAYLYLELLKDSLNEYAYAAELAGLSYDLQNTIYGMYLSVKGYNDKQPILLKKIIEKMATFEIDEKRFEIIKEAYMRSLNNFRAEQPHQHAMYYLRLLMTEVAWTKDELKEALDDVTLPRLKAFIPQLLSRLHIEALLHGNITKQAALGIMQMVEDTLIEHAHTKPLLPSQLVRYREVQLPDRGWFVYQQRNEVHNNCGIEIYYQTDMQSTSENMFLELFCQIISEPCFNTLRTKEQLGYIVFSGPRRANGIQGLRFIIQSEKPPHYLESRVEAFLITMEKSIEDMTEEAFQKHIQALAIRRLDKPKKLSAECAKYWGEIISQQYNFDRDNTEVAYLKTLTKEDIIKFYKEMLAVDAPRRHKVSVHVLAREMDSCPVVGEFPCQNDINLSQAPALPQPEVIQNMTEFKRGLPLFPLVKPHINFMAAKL
Of the large screens only hits and unclear results are named; the others gave an inactive call; ! = not confirmed by another sample. The full list was thinned out, with hits kept by preference.

CC(=O)NC[C@H]1[C@@H](c2ccc(-c3ccccc3)cc2)[C@H](CO)N1C(=O)C1CC1	none
Cc1cccc(-c2ccc([C@H]3[C@H]4CN(C(=O)c5cccnc5)CCCCN4[C@H]3CO)cc2)c1	none
O=C(c1cccnc1)N1CC(=O)N2[C@H](C1)[C@H](c1ccc(/C=C/c3ccccc3)cc1)[C@@H]2CO	IDE exosite FP -4.5
CC(C)N(C[C@H]1[C@H](c2ccccc2)[C@@H](CO)N1S(C)(=O)=O)C(=O)CN(C)C	none
O=C(CN1CCOCC1)N1C[C@@H]2N[C@H](C1)C2c1ccc(/C=C/c2ccccc2)cc1 (some centres not stated)	none
CCS(=O)(=O)N1CCCCN2[C@H](C1)[C@@H](c1ccc(C#Cc3ccccc3OC)cc1)[C@@H]2CO	IDE exosite FP -9.45
O=C1CN(Cc2ccc(F)cc2)C[C@@H]2[C@H](c3ccc(Br)cc3)[C@@H](CO)N12	none
O=S(=O)(c1cccs1)N1CCCCN2[C@@H](CO)[C@@H](c3ccc(C4=CCCC4)cc3)[C@@H]2C1	none
O=C(Nc1cccc(F)c1)N1CC(=O)N2[C@H](CO)[C@H](c3ccc(C#Cc4cccnc4)cc3)[C@H]2C1	none
O=C(c1ccncc1)N1CC(=O)N2[C@@H](CO)[C@H](c3ccc(-c4cccnc4)cc3)[C@@H]2C1	none
CCCC#Cc1ccc([C@@H]2[C@H]3CN(S(=O)(=O)c4ccccc4C)CCCCN3[C@H]2CO)cc1	none
COc1cccc(S(=O)(=O)N2[C@@H]3CNC[C@H]2C3c2ccc(-c3cccc(C)c3)cc2)c1 (some centres not stated)	none
O=C(C1CCOCC1)N1CC(=O)N2[C@@H](CO)[C@H](c3ccc(-c4ccccc4F)cc3)[C@@H]2C1	none
O=C(c1cccc(F)c1)N1CC(=O)N2[C@@H](CO)[C@H](c3ccc(C4=CCCC4)cc3)[C@@H]2C1	none
CN(C)C(=O)c1ccc(-c2ccc([C@H]3[C@@H](CO)N4C(=O)CN(C(=O)C5CCCC5)C[C@@H]34)cc2)cc1	none
CCCC#Cc1ccc([C@H]2[C@H](CO)N3C(=O)CN(S(=O)(=O)Cc4ccccc4)C[C@@H]23)cc1	none
C[C@@H]1CN([C@H](C)CO)C(=O)c2cc(NC(=O)Nc3cccc4ccccc34)ccc2O[C@@H](C)CCCCO[C@@H]1CN(C)S(=O)(=O)c1cn(C)cn1	IDE exosite FP -7.08
Cc1ccc(-c2ccc(C3[C@H]4CNC[C@@H]3N4S(=O)(=O)c3cn(C)cn3)cc2)cc1 (some centres not stated)	none
O=C(C1CC1)N1CC(=O)N2[C@H](CO)[C@H](c3ccc(-c4ccccc4F)cc3)[C@H]2C1	IDE exosite FP -7.85
C/C=C/c1ccc([C@@H]2[C@H](CO)N3C(=O)CN(S(=O)(=O)c4ccccc4)C[C@@H]23)cc1	none
COCC(=O)N1[C@@H](CO)[C@@H]2c3ccccc3N(C(=O)Nc3ccccc3Cl)C[C@@H]21	none
COc1ccc2c3c(n(C)c2c1)[C@H](CO)N(Cc1ccccc1F)CC31CCN(C(=O)C2CCOCC2)CC1	none
CCCNC(=O)N1CC(=O)N2[C@H](CO)[C@H](c3ccc(-c4ccc(F)cc4)cc3)[C@@H]2C1	none
Cc1ccc(-c2ccc([C@@H]3[C@@H](CO)N4C(=O)CN(C(=O)Nc5ccc(F)cc5)C[C@H]34)cc2)cc1	none
CC(C)CC#Cc1ccc([C@@H]2[C@H](CO)N3CCCCN(C(=O)c4ccc5c(c4)OCO5)C[C@@H]23)cc1	none
N#C[C@@H]1[C@@H](c2ccc(-c3cccc(F)c3)cc2)[C@H](CO)N1C(=O)c1cccnc1	none
O=C(Nc1ccc(F)cc1)N1CC(=O)N2[C@H](CO)[C@H](c3ccc(-c4ccccc4)cc3)[C@@H]2C1	none
O=C(c1ccccn1)N1CC(=O)N2[C@H](C1)[C@H](c1ccc(C#Cc3ccccc3)cc1)[C@@H]2CO	IDE exosite FP -6.36
C[C@H]1CCCCO[C@H](CN(C)C(=O)c2ccncc2)[C@@H](C)CN([C@@H](C)CO)C(=O)c2cc(NS(=O)(=O)c3cccs3)ccc2O1	none
O=C(Cc1ccccc1)N1CC(=O)N2[C@@H](CO)[C@@H](c3ccc(C#CCc4ccccc4)cc3)[C@@H]2C1	IDE exosite FP -4
COc1ccc2c3c(n(C)c2c1)[C@@H](CO)N(Cc1cccnc1)CC31CCN(C(=O)NC(C)C)CC1	IDE exosite FP -5.9
O=C(Cc1ccccn1)N1CC(=O)N2[C@@H](CO)[C@@H](c3ccc(C#CC4CC4)cc3)[C@@H]2C1	none
N#C[C@H]1[C@H](c2ccc(-c3cccc(F)c3)cc2)[C@@H](CO)N1C(=O)c1cccnc1	none
O=C(c1cnccn1)N1CC(=O)N2[C@H](CO)[C@@H](c3ccc(-c4ccc(F)cc4)cc3)[C@H]2C1	none
COCC(=O)N1CCCCN2[C@H](C1)[C@@H](c1ccc(-c3ccc(OC)cc3)cc1)[C@@H]2CO	none
O=C(C1CCC1)N1CC(=O)N2[C@@H](CO)[C@H](c3ccc(-c4ccccc4F)cc3)[C@@H]2C1	none
CO[C@@H]1CN(C)C(=O)c2cc(NC(=O)CC(F)(F)F)ccc2OC[C@@H](C)N(CC2CC2)C[C@@H]1C	none
COc1ccc([C@@H]2C/C=C\C[C@@H](c3cccc(Cl)c3)NC(=O)[C@@H](c3ccccc3)CC(=O)N2)c(OC)c1	none
O=C(Nc1ccc(F)cc1)N1CC(=O)N2[C@@H](CO)[C@@H](c3ccc(-c4ccc(F)cc4)cc3)[C@@H]2C1	none
Cn1cnc(S(=O)(=O)N2CCCCN3[C@H](CO)[C@H](c4ccc(-c5ccc(F)cc5)cc4)[C@H]3C2)c1	none
COCC(=O)N1CCC2(CC1)CN(Cc1cc(F)ccc1F)[C@H](CO)c1c2c2ccc(OC)cc2n1C	IDE exosite FP -4
O=C(Nc1ccccc1F)N1CCCCN2[C@@H](CO)[C@@H](c3ccc(C#Cc4ccccc4)cc3)[C@@H]2C1	none
COc1ccc(-c2ccc([C@H]3[C@H]4CN(C(=O)NC(C)C)CCCCN4[C@H]3CO)cc2)cc1	IDE exosite FP -11
COc1ccccc1C(=O)Nc1ccc2c(c1)C(=O)N(C)C[C@H](OC)[C@H](C)CN(C(C)=O)[C@@H](C)CO2	none
COc1ccc(C#Cc2ccc([C@H]3[C@@H](CO)N4CCCCN(S(=O)(=O)c5ccccc5)C[C@H]34)cc2)cc1	none
CCC(=O)N1CCCCN2[C@@H](CO)[C@@H](c3ccc(-c4cccc(C#N)c4)cc3)[C@@H]2C1	none
CN(C)CC(=O)N1C[C@H]2[C@@H](c3ccccc31)[C@@H](CO)N2C(=O)c1ccccn1	none
Cc1cccc(S(=O)(=O)N2C[C@H]3[C@@H](c4ccccc42)[C@H](CO)N3CC2CCCC2)c1	none
O=S(=O)(c1cccc(F)c1)N1CC[C@@H]2[C@H](CO)Nc3ccc(C#Cc4ccccc4F)cc3[C@@H]21	none
N#Cc1ccc(-c2ccc([C@@H]3[C@@H](CO)N4C(=O)CN(C(=O)C5CCCCC5)C[C@H]34)cc2)cc1	none
Cc1cccc(S(=O)(=O)N2C[C@@H]3N[C@H](C2)C3c2ccc(-c3ccccc3F)cc2)c1 (some centres not stated)	none
OC[C@H]1[C@H](c2ccc(-c3ccccc3F)cc2)[C@H]2CN(Cc3ccncc3)CCCCN21	IDE exosite FP -3.3
CC[C@@H]1C/C=C\C[C@@H](c2ccccc2)NC(=O)CCC(=O)N1	none
CC(=O)N1CC(=O)N2[C@@H](CO)[C@@H](c3ccc(C#Cc4cccnc4)cc3)[C@@H]2C1	IDE exosite FP -3.9
CCC(=O)N1CC2(C1)[C@@H](c1ccc(-c3cccc(C)c3)cc1)[C@@H](CO)N2S(C)(=O)=O	IDE exosite FP -3.3
C[C@@H]1CCCCO[C@H](CN(C)C(=O)Cc2ccccc2)[C@H](C)CN([C@H](C)CO)C(=O)c2cc(NS(C)(=O)=O)ccc2O1	none
O=C(Nc1ccc(F)cc1)N1CCCCN2[C@H](CO)[C@H](c3ccc(C#CC4CC4)cc3)[C@@H]2C1	none
CC(=O)N(C)C[C@H]1[C@H](c2ccc(-c3ccccc3F)cc2)[C@@H](CO)N1C(C)=O	none
